Measurements taken from PubChem BioAssay (Tox21).
“And” between values parts separate entries of the source, which are not always exact repeats. Identical values can stand only once. Results filed as inconclusive are left out. Where a call stands in place of a potency, no number is given. A structure can be active in one record and inactive in another. The source made the active and inactive calls. Unless noted, the call rests on the fitted dose curve; in most records, active means well fitted curve in the direction sought with a large enough effect in the repeat runs; inconclusive means weak or mixed curves; inactive means no such curve, though single readings can be large; an effect the other way counts as inactive or inconclusive.

Legend:
[1] = qHTS assay to identify small molecule agonists of H2AX (AID 1224845; active means well fitted activation curve with a large enough effect in the signal ratio in the repeat runs, not every such curve was filed as active; the % refers to the signal ratio; further: potency means the concentration at half of the fitted maximal effect); details: CHO-K1 phospho-H2AX Ser139 HTRF, 3 h; series mostly up to 154 µM
Procedure, shortened: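 Phospho-H2AX Ser139 measured by HTRF (ex 320 nm; em 665 and 620 nm) after 24 hr antibody incubation. Compounds, 15 concentrations, 0.76% DMSO, were applied to CHO-K1 cells for 3hr at 37C before lysis.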

[2] = qHTS assay to identify small molecule agonists of H2AX - cell viability counter screen (AID 1224847; calls by dose curve; further: nearly all actives have a fitted effect of over 30% in size; further: potency means the concentration at half of the fitted maximal effect); details: CHO-K1 viability, CellTiter-Glo luminescence, 3 h; series mostly up to 154 µM
Procedure, shortened: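 After overnight plating of 1000 CHO-K1 cells per well, a 15-concentration compound series was applied for 3 hr at 37C. Luminescence from CellTiter-Glo, read following 30 min at room temperature, reflected cell viability.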

[3] = qHTS assay to identify small molecule antagonists of the estrogen related receptor (ERR) signaling pathway from Tox21 library (AID 1224848); details: ERR reporter cell line, luciferase antagonist mode, 18 h; series mostly up to 92.4 µM; further: nearly all actives have a fitted effect of over 50% in size; further: potency means the concentration at half of the fitted maximal effect
Procedure, shortened: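 Reading was by luminescence 30 min after ONE-Glo addition. Before that, ERR cells at 2,000 per well had rested 6 h at 37 C/5% CO2 and then received pin-tooled compounds in DMSO for 18 h at 37 C.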

[4] = qHTS assay to identify small molecule agonists of the estrogen related receptor (ERR) signaling pathway from Tox21 library (AID 1224849; calls by dose curve; further: nearly all actives have a fitted effect of over 15% in size); details: ERR reporter cell line, ONE-Glo luciferase, 18 h
Procedure, shortened: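 We plated ERR reporter cells, waited 6 h, added compounds in DMSO by pin tool and incubated them 18 h at 37 C. ONE-Glo was then added and luminescence read after 30 min.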

[5] = qHTS RealTime-Glo MT Cell Viability Assay in HepG2 cells - 24 hour (AID 1224867); details: RealTime-Glo luminescence; series mostly up to 76.8 µM; further: nearly all actives have a fitted effect of over 50% in size; further: potency means the concentration at half of the fitted maximal effect
Procedure, shortened: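 Viability was tracked continuously by NanoLuc luminescence from prosubstrate reduced by living HepG2 cells, at successive time points over 40 h of compound exposure. Cells with reagent were preincubated 5 h at 37 °C before compound addition.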

[6] = qHTS RealTime-Glo MT Cell Viability Assay in HEK293 cells - 32 hour (AID 1224868); details: RealTime-Glo luminescence; series mostly up to 76.8 µM; further: nearly all actives have a fitted effect of over 50% in size; further: potency means the concentration at half of the fitted maximal effect
Procedure, shortened: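 Viability tracked continuously by luminescence as live cells reduce a prosubstrate for NanoLuc; HEK293 cells preincubated 5 h, compound-treated at 37 C, and read at 0, 8, 16, 24, 32 and 40 h.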

[7] = A CellTox Green Cytotoxicity Assay to monitor cytotoxicity in HEK293 cells - 0 hour (AID 1224869); details: CellTox Green fluorescence; series mostly up to 76.8 µM; further: nearly all actives have a fitted effect of over 50% in size; further: potency means the concentration at half of the fitted maximal effect
Procedure, shortened: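 Each value comes from one timepoint of a single continuous run in which HEK293 cells with CellTox Green were exposed to compound for up to 40 h at 37 C, dye fluorescence rising with cell death.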

[8] = qHTS RealTime-Glo MT Cell Viability Assay in HepG2 cells - 40 hour (AID 1224870); details: RealTime-Glo luminescence; series mostly up to 76.8 µM; further: nearly all actives have a fitted effect of over 50% in size; further: potency means the concentration at half of the fitted maximal effect
Procedure, shortened: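 Real-time viability: cells seeded at 600 per well together with NanoLuc and cell-permeant prosubstrate, compounds added after 5 h incubation. Luminescence tracked at 0, 8, 16, 24, 32 and 40 h of exposure.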

[9] = qHTS assay to identify small molecule agonists of the hypoxia (HIF-1) signaling pathway (AID 1224846; active means well fitted activation curve with a large enough effect in the signal ratio in the repeat runs, not every such curve was filed as active; the % refers to the signal ratio); details: HRE-bla ME-180 cells, beta-lactamase ratio, 17 h; series mostly up to 76.8 µM
Procedure, shortened: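 Measured by blue/green FRET after loading CCF4-AM: beta-lactamase expressed from a hypoxia response element in ME-180 cells. Test agents were delivered in DMSO and left 17 hrs; cells had been plated 5 hrs earlier in low-serum (0.5% dialyzed FBS) medium.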

SMILES	Potency [1]	Potency [2]	Potency [3]	activity change, positive = activation ([4]; at 42.5 µM (top of the series))	Potency [5]	Potency [6]	Potency [7]	Potency [8]	activity change, positive = activation ([4]; at 92.4 µM (top of the series))	Potency [9]
OCC(CO)N[C@H]1C[C@](O)(CO)[C@@H](O)[C@H](O)[C@H]1O	inactive	inactive	inactive	2.44% (inactive)	inactive	inactive	inactive	inactive		
C=CS(=O)(=O)O	inactive	inactive	inactive		inactive	inactive		inactive	-0.911% (inactive)	
CCCCOCCOC(=O)c1ccccc1C(=O)OCCOCCCC	inactive	inactive	26.7 µM (active) and 30.6 µM (active)		inactive	inactive	inactive	inactive	-34.9% (inactive) and -38.2% (inactive)	
O=S(=O)(O)c1ccc2nc(-c3ccccc3)[nH]c2c1	inactive	30.3 µM (active) and 22 µM (active)	inactive	2.03% (inactive)	inactive	inactive	inactive	inactive	-3.59% (inactive)	
O=C(OCc1ccccc1)c1ccc(O)cc1	inactive	inactive			inactive	inactive	inactive	inactive		
CO[Si](OC)(OC)c1ccccc1	inactive	inactive	inactive		inactive	inactive	inactive	inactive	18% (inactive)	
CNCCC(Oc1ccc(C(F)(F)F)cc1)c1ccccc1 (stereo not given)		112 µM (active) and 49.2 µM (active)					inactive			
CCCCCCCCCCCC[N+](C)(C)C	inactive	113 µM (active) and inactive				6.15 µM (active) and 3.47 µM (active)	inactive	48.9 µM (active) and 49 µM (active) and 43.6 µM (active)		
O=Nc1ccc(Nc2ccccc2)cc1		50.8 µM (active)	inactive			6.2 µM (active) and 9.77 µM (active)			-76% (active)	
COc1ccc(CCN(C)CCCC(C#N)(c2ccc(OC)c(OC)c2)C(C)C)cc1OC (stereo not given)		inactive					inactive			
CC(=O)CC(=O)Nc1ccc2[nH]c(=O)[nH]c2c1	inactive	inactive	inactive		inactive	inactive	inactive	inactive	4.73% (inactive)	
COC(=O)/C=C/c1ccccc1	inactive	inactive			inactive	inactive	inactive and 21.9 µM (active)	inactive		
c1cnc2cc3c(cc2n1)C1CNCC3C1	inactive	inactive	inactive	1.11% (inactive)	inactive	inactive		inactive		
CC(C)(C)NCC(O)COc1ccccc1OCC1CCCO1 (stereo not given)	inactive	inactive	inactive	4.72% (inactive)	inactive	inactive	inactive	inactive		
Oc1c(Cl)cc(Cl)c(Cl)c1Cc1c(O)c(Cl)cc(Cl)c1Cl	inactive	25.2 µM (active) and 40.1 µM (active)	3.05 µM (active) and 2.73 µM (active) and 3.35 µM (active)	-49.7% (inactive)	inactive	3.08 µM (active) and 5.49 µM (active)		inactive and 38.9 µM (active)	-37.2% (inactive) and -60.8% (inactive)	
Cc1cc(Cc2cc(C)cc(C(C)(C)C)c2O)c(O)c(C(C)(C)C)c1	56.9 µM (active) and 45 µM (active)	40.3 µM (active) and 31.8 µM (active)	27.4 µM (active) and 30.6 µM (active)		49.2 µM (active) and 43.6 µM (active)	9.82 µM (active) and 15.5 µM (active)	inactive	55.2 µM (active) and 49 µM (active)	-73.5% (inactive) and -62.7% (inactive)	
CCC(C)(Oc1ccc(C2(c3ccc(OC(C)(CC)C(=O)O)cc3)CCCCC2)cc1)C(=O)O (stereo not given)	inactive	inactive	inactive	9.22% (inactive)	inactive	inactive		inactive		
Nc1cc(S(=O)(=O)O)cc2cc(S(=O)(=O)O)cc(O)c12		inactive			inactive	inactive		inactive		
C=CC(=O)OCCCCCCOC(=O)C=C	114 µM (active)		inactive		inactive and 43.6 µM (active)	49 µM (active)		inactive	-0.87% (active) and -57.5% (active)	
CC(C)(C)c1cc(C(C)(C)C)c(O)c(C(C)(C)C)c1		101 µM (active)			inactive	inactive	inactive	inactive		
NC(N)=NC(=O)Cc1c(Cl)cccc1Cl	inactive	inactive	inactive	-1.99% (inactive)	inactive	inactive	inactive	inactive		
C1COC(NC(C2CC2)C2CC2)=N1	inactive	inactive	inactive	-1.34% (inactive)	inactive	inactive	inactive	inactive		
CC(=O)CC(C)=O	inactive	inactive	inactive		inactive	inactive	inactive	inactive	3.5% (inactive)	
Cc1c(O)cccc1C(=O)N[C@@H](CSc1ccccc1)[C@H](O)CN1C[C@H]2CCCC[C@H]2C[C@H]1C(=O)NC(C)(C)C	inactive	49.2 µM (active)	15 µM (active) and 18.8 µM (active)	-54.6% (inactive)		19 µM (active)	inactive		-64.1% (inactive)	
CCCC(=O)c1ccccc1	inactive	inactive	inactive		inactive	inactive	inactive	inactive	1.85% (inactive)	
N[C@@H]1CONC1=O	inactive	inactive	inactive	7.16% (inactive)	inactive	inactive		inactive		
O=c1n(CC2CO2)c(=O)n(CC2CO2)c(=O)n1CC1CO1 (stereo not given)	112 µM (active)	inactive			inactive		inactive	inactive		
CCC(C)(C)C(=O)O[C@H]1C[C@@H](C)C=C2C=C[C@H](C)[C@H](CC[C@@H]3C[C@@H](O)CC(=O)O3)[C@H]21	inactive	inactive					inactive			inactive
CC(C)CCOC(=O)c1ccc(N(C)C)cc1	inactive	inactive	inactive	81.2% (active)	inactive	inactive	inactive	inactive		
CCOc1ccccc1C(N)=O	inactive	inactive			inactive	inactive	inactive	inactive		
